# Assay results reported in PubChem BioAssay.
# Tested on: Sam68 (KHDRBS1)
# Test: Sam68 small-molecule binders, primary screen, biochemical, small-molecule microarray, 635 nm fluorescence (AID 1125);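 also: score merges 667 nm channel intensity with signal to noise over triplicate slides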
# Conditions: small-molecule microarray binding, higher = more signal
row,Structure (SMILES),composite z-score
1,CCCCCN1CC=CC23O[C@@H]4C=CCOC(=O)[C@@H]4[C@H]2C(=O)N(C(C)CO)[C@@H]3C1=O (some centres undefined),-1.22
2,CO[C@H]1O[C@H](CO)[C@@H](OC(=O)Nc2cccc(F)c2)[C@H](OC(=O)Nc2ccccc2)[C@H]1OC(=O)Nc1ccccc1,1.29
3,NC(=O)[C@@H]1[C@H]2C(=O)O[C@H](c3ccccc3)[C@H](c3ccccc3)N2[C@H](c2ccc(O)cc2)[C@@]12C(=O)Nc1ccc(C#CC3=CCCCC3)cc12,0.449
4,C=CC1c2cc(O)c(OC)cc2CCN1Cc1cccc(OC(F)(F)F)c1 (centres undefined),0.909
5,CC(C)[Si](C#CCCCC#N)(O[C@H](c1ccccc1)c1cn(Cc2cccc(Cl)c2)nn1)C(C)C,1.3
6,COC(=O)c1c2oc(c1C(=O)OC)C(=O)NC1(CCCCC1)c1cn(nn1)C[C@H](Cc1ccccc1)NC(=O)N[C@H](CO)CC2,0.789

# Tested on: Chordin-like protein 2 (CHRDL2)
# Test: CHRDL2 small-molecule binders, primary screen, biochemical, small-molecule microarray, 635 nm fluorescence (AID 1126);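 also: printed compound slides probed with Chrdl2 protein at 4 µg/mL for 1 h at 4 C; score merges 667 nm emission intensity with signal to noise over three replicate slides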
# Conditions: small-molecule microarray binding, fluorescence 635 nm; higher = more signal
row,Structure (SMILES),composite z-score
1,O=C1O[C@@H](c2ccccc2)[C@@H](c2ccccc2)N2[C@@H](c3ccc(OCCO)cc3)[C@]3(C(=O)Nc4ccc(C#CC5=CCCCC5)cc43)[C@@H](C(=O)N3CCCCCCC3)[C@H]12,1.42
2,CN1C(=O)C2C=CC(C(O)c3ccccc3)N(N3CCCCC3)C2C1=O (centres undefined),-0.409
3,C[C@H]1C2[C@H](Cc3ccccc3)NC(=O)[C@]23C(=O)NCC(=O)N2CCC[C@H]2C(=O)NC/C=C/CCC/C=C/C3[C@@H]2O[C@]12C (some centres undefined),-0.143
4,NC(=O)NCC#Cc1ccc2c(c1)[C@]1(C(=O)N2)[C@H](C(=O)O)[C@H]2C(=O)O[C@H](c3ccccc3)[C@H](c3ccccc3)N2[C@@H]1c1ccc(O)cc1,0.265
5,O=C(O)C1N=C(c2ccc(OCCCO)cc2)N(c2ccccc2)O1 (centres undefined),0.153
6,CN(C)CCCCCCNC(=O)[C@@H]1C[C@@H]2C(=O)N[C@@H](CCCC[N+](C)(C)C)C(=O)N2[C@@H]1c1ccc(O)cc1,0.918
7,O=C1OCC=C[C@H]2OC34C=CCN(CCN5CCOCC5)C(=O)[C@H]3N(CCO)C(=O)[C@@H]4[C@@H]12 (some centres undefined),0.0881
8,CS(=O)(=O)CCOC(=O)C1=CC(CCCO)=CC(C2CC2)N(Cc2cc3c(cc2Br)OCO3)C=C1C(=O)OCCS(C)(=O)=O (centres undefined),0.45
9,CCCC=C(CCC)[C@@H](NS(=O)(=O)c1ccc(Cl)cc1)c1ccc(C(=O)OC)cc1,-0.0433
10,[N-]=[N+]=Nc1ccccc1C[C@@]1(C(=O)N2CCCCC2)N=C(c2ccc(OCCCO)cc2)O[C@@H]1c1ccccc1N=[N+]=[N-],-0.501
11,O=C1O[C@H](c2ccccc2)[C@H](c2ccccc2)N2[C@H]1[C@@H](C(=O)NC[C@H](O)c1ccccc1)[C@]1(C(=O)Nc3ccc(C#CC4=CCCCC4)cc31)[C@H]2c1ccccc1OCCO,-0.0358
12,C=CCC(OC(C)=O)[C@@H]1[C@@H](N(Cc2cc3ccccc3o2)C(=O)Cc2ccc(OC)cc2)c2cc(OCCCO)ccc2N1C(=O)c1ccc2ccccc2c1 (some centres undefined),-0.257
13,O=C1[C@H]2C=C(I)[C@H](C[C@@H]2OCCCCO)[C@@]12CO2,-0.11
14,[N-]=[N+]=Nc1ccccc1C[C@]1(C(=O)NCC(O)CO)N=C(c2ccc(OCCCO)cc2)O[C@H]1c1ccccc1 (some centres undefined),-1.5
15,O=C1O[C@H](c2ccccc2)[C@H](c2ccccc2)N2[C@H]1[C@@H](C(=O)NC[C@H](O)c1ccccc1)[C@]1(C(=O)Nc3ccccc31)[C@H]2c1ccc(O)cc1,1.23
16,CCN(CC)c1ccc(N2CC=CC34O[C@@H]5C=CCOC(=O)[C@@H]5[C@H]3C(=O)N(CCCCCCO)[C@@H]4C2=O)cc1 (some centres undefined),-1.5
17,CC1CC/C=C\[C@H]2OC34C=CCN(c5ccc6ccccc6c5)C(=O)[C@H]3N(CCO)C(=O)[C@@H]4C2C(=O)O1 (some centres undefined),-0.628
18,CC=CC(O)C1C=CC2C(=O)N(C)C(=O)C2N1N(c1ccccc1)c1ccccc1 (centres undefined),0.686
19,CCOC(=O)C1=CCC(c2ccc(F)cc2)N(S(=O)(=O)c2ccc(C)cc2)C1 (centres undefined),0.563
20,O=C1C2C=CC(C(O)C=Cc3ccc([N+](=O)[O-])cc3)N(Nc3ccccc3F)C2C(=O)N1c1ccccc1 (centres undefined),0.0612
21,C=CCN1Cc2ccccc2[C@@H]2OC(c3ccc(OCCCO)cc3)=N[C@]2(CCS(=O)(=O)c2ccccc2)C1=O,1.03
22,O=C(CS)NCCCCCNC(=O)[C@H]1C[C@H]2C(=O)NCC(=O)N2[C@H]1c1ccc(O)cc1,-0.559
23,[N-]=[N+]=NCc1ccccc1[C@@H]1OC(c2ccc(OCCCO)cc2)=N[C@]1(CCS(=O)(=O)c1ccccc1)C(N)=O,1.1
